The list is not random: actives were taken first. Their share in the collection is about 17%.
HT1080-NT tox = kills 2HG-producing HT-1080-NT fibrosarcoma cells; HT-1080-NT fibrosarcoma viability, CellTiter-Glo ATP luminescence, 48 h; Potency, µM (titrated, usually from 46.1 µM), without a hit: at the highest dose activity, negative = less viability, actives largely listed as cytotoxic; hit rate 1.6% among 360,000; AID 686970;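 also: NT is the 2HG producing partner of a matched IDH1 knockdown line; 0% = DMSO-treated cells and -100% = media-only wells without cells; nearly all actives have a fitted effect of over 55% in size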
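Viability of the 2HG-overproducing fibrosarcoma line after 48 hours of compound exposure at 37 degrees C was determined by luminescence with CellTiter-Glo, and concentration-effect curves were then fitted and categorized.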
TDP1 cell noCPT = qHTS for Inhibitors of human tyrosyl-DNA phosphodiesterase 1 (TDP1): qHTS in cells in absence of CPT | DT40 Tdp1-/- hTDP1 cells, no CPT, ATP luminescence, 48 h | Potency, µM (titrated, usually from 46.2 µM), for inactives: at the highest dose activity change, negative = growth inhibition, actives largely listed as inhibitors | hit rate 15% among 420,000 | AID 686978, 2013; also: % is scaled to controls: 0 for no effect and ±100 for the full control effect; nearly all actives have a fitted effect of over 55% in size
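Cells were dispensed at 400 per well, compounds added by pin tool, plates incubated ≥48 hr at 37 °C, then CellTiter-Glo added for 30 min at room temperature before luminescence reading. Line: DT40 Tdp1-/- complemented with hTDP1; camptothecin omitted.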
HepG2 viability = kills HepG2 cells in TGF-b inhibitor counter-screen; HepG2 CAGA-GFP viability, ATP luminescence, 18 h; Potency, µM (titrated, usually from 46.1 µM), without a hit: at the top dose activity change, negative = cytotoxicity, usual class: cytotoxic; hit rate 0.76% among 410,000; AID 588856
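CellTiter-Glo luminescence gave cytotoxicity after 18 hours at 37 degrees C. The cells were HepG2 CAGA-GFP in 1% FBS DMEM, stimulated with 500 pg/mL TGF-beta after compound addition. %Activity was normalised to no-cell wells (complete cell-killing) and DMSO (no toxicity), and curves were fitted and classified.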
HT1080 IDH1KD tx = kills HT-1080 cells with IDH1 knockdown. HT-1080 IDH1 knockdown viability, ATP luminescence, 48 h. Potency, µM (titrated, usually from 46.1 µM), for the others: at the highest dose activity, negative = toxicity, most hits filed as cytotoxic. hit rate 2% among 360,000;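 also: 0% = DMSO wells and -100% = cell-free medium wells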
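% activity derives from luminescence (CellTiter-Glo), normalised to DMSO and no-cell wells. HT-1080-IDH1KD cells, 750/well, had 48 h compound exposure at 37 °C.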
TGFb SMAD3 inh = TGF-b pathway inhibition; HepG2 CAGA-GFP TGF-b/SMAD3 reporter, GFP fluorescence, 18 h; TGF-beta stimulated, 500 pg/mL final; Potency, µM (top dose mostly 46.1 µM), for inactives: top-dose activity, negative = inhibition, actives largely listed as inhibitors; hit rate 1.2% among 410,000; AID 588855; also: % is scaled to controls: 0 for no effect and ±100 for the full control effect; nearly all actives have a fitted effect of over 65% in size
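Smad-responsive CAGA-GFP expression was quantified in HEPG2 cells exposed to compounds and 500 pg/mL final TGF-beta for 18 h at 37 degrees C; unstimulated wells defined full inhibition.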
DT40 TDP1 CPT = growth inhibition of DT40 Tdp1-/-;hTDP1 cells with camptothecin (screen for TDP1 inhibitors); chicken DT40 Tdp1-/-;hTDP1 cells + 20 nM CPT, ATP luminescence, 48 h; Potency, µM (top dose mostly 46.2 µM), for the others: at the highest dose activity change, negative = growth inhibition, usual class: inhibitors; hit rate 12% among 420,000; AID 686979; also: % is scaled to controls: 0 for no effect and ±100 for the full control effect; nearly all actives have a fitted effect of over 55% in size
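Cell growth measured by CellTiter-Glo luminescence after a minimum 48 h, 37 C compound exposure with 20 nM CPT in Tdp1-knockout DT40 cells stably expressing hTDP1, seeded 400/well; qHTS titration format.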
Starred values were filed as active, the others as inactive; ? = inconclusive; / = not tested or not shown; ! = a repeat was not active; [ ] = dose if it differs, or a comment. Calls follow the shape of the dose curve; as a rule, active = well fitted curve in the direction sought with a large enough effect; inconclusive = small, poorly fitted or top-dose-only effect, or another doubt; inactive = no such curve, though single readings can be large; an effect the other way counts as inactive or inconclusive. Potency is read from the fitted curve at half-maximal effect.

SMILES	HT1080-NT tox	TDP1 cell noCPT	HepG2 viability	HT1080 IDH1KD tx	TGFb SMAD3 inh	DT40 TDP1 CPT
Cc1ccc(Cn2c(SCCN3CCCCC3)nc3c2c(=O)n(C)c(=O)n3C)cc1	-23.1%	14.6µM*	-11.1%	-19.7%	15.4%	?
Cc1cnc(SCc2ccc(Cl)cc2Cl)[nH]c1=O	-1.6%	20.6µM*	0.3%	-10.1%	-2.4%	?
COc1cc(-c2cc(=O)c3c(C)cc(O)cc3o2)cc(OC)c1OC	12.0%	8.2µM*	1.1%	13.8%	18.1%	?
COC(=O)C1=C[C@@H](C(=O)OC)[C@@H]2C3=C(C(=O)[C@@]2(C)NC(=O)c2ccccc2)[C@H](C)[C@@H]2C(=O)N(c4ccccc4)C(=O)[C@@H]2[C@@H]3C1	/	/	-8.9%	/	?	/
COc1ccc(-c2c3c(cc(C)[n+]2[O-])oc2ccc(OC)cc23)cc1	-6.8%	?	-11.6%	-9.2%	-17.0%	25.9µM*
COc1cc(C(=O)NCC(c2cccs2)N2CCOCC2)ccc1OCc1ccc(Cl)cc1 (stereo not drawn)	-29.5%	3.66µM*	-3.1%	?	-15.2%	6.51µM*
C=CCc1cc(/C=N/NC(=O)CSc2nnc(CCCc3ccc(OC)cc3)o2)cc(OC)c1O	-14.7%	-25.7%	-18.2%	-18.4%	?	-22.4%
Cc1cccc(S(=O)(=O)N(C)C[C@@H]2OCc3cnnn3CCCC(=O)N([C@@H](C)CO)C[C@@H]2C)c1	10.8%	12.4%	-0.1%	1.3%	1.9%	-0.1%
Oc1ccccc1CNc1ccc(OC(F)(F)F)cc1	18.4µM*	?	-45.0%	?	?	-25.2%
CCc1ccc(NC(=O)CC2C(=O)N(c3cccc(C)c3)C(=O)N2Cc2cccc(OC)c2)cc1 (stereo not drawn)	/	?	-25.3%	/	?	?
CC1(C(=O)Nc2cccc(Oc3ccccc3)c2)CCN1Cc1cccc2c1OCO2 (stereo not drawn)	?	?	-13.0%	?	-9.0%	?
Nc1cc[n+](CC(=O)c2ccccc2)cc1	-0.4%	?	-26.7%	-0.4%	?	?
CC[C@@H](C)[C@@H]1CN([C@@H](CN2CCC[C@H]2CN2C(N)=NC[C@H]2C(C)C)C(C)C)C(=N)N1CCc1ccc(Cl)c(Cl)c1	-1.0%	16.4µM*	-0.9%	-4.0%	0.6%	?
COc1ccc(OC)c(N/C=C/C(=O)c2ccccc2)c1	-3.6%	-39.4%	-45.6%	-26.5%	-18.9%	-1.8%
Cc1ccc(-c2nnc(Nc3ccc(Cl)cc3)c3ccccc23)cc1S(=O)(=O)NCC1CCCO1 (stereo not drawn)	/	20.6µM*	-6.5%	/	?	?
N/C(COc1cc(Cl)cc(Cl)c1)=N\O	-0.5%	-22.1%	9.8%	-2.2%	-9.7%	-3.8%
C[C@]12C(=O)N(c3cccc(Cl)c3)C(=O)N1[C@@H]1c3ccccc3OC[C@@H]1[C@H]2c1ccccc1	-6.8%	11.6µM*	0.3%	-4.6%	5.0%	14.6µM*
Cc1cccc(N(C)C(=O)C2CCC(CNS(=O)(=O)c3cccc4nsnc34)CC2)c1 (stereo not drawn)	/	-29.0%	-8.6%	/	?	?
O=C(Nc1ccc(Br)cc1Cl)c1cnn2c1NC(=C1CC1)C=C2C(F)F	/	-5.6%	-15.7%	/	6.3%	-4.8%
CCCNC(=S)N1CCC(NC(=O)C2CCCCC2)CC1	11.4%	?	0.8%	0.6%	-0.5%	16.4µM*
CCOC(=O)c1cc2c(C)n(-c3ccc(C)cc3)c(C)c2ccc1=O	-28.7%	8.2µM*	-26.3%	-20.5%	?	14.6µM*
COc1ccc(OC)c(Nc2nc(NCc3ccco3)c3ccccc3n2)c1	20.6µM*	23.1µM*	-52.7%	?	?	?
Nc1ccc2nc(CN3CCOCC3)[nH]c2c1	-1.8%	-24.5%	-39.9%	-5.0%	4.4%	-19.9%
